Read-out in test [1]: Tissue plasminogen activator (tPA), PLAT (gene 5327)
The experiment in a line: BSK_BE3C_tPA: BioMAP Diversity Plus: BE3C Assay for Tissue plasminogen activator (tPA) Biomarker Activity (AID 2283041).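 As to outcome: tPA level quantified by ELISA one day after compound addition.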 The note with it: primary human bronchial epithelial cells; actives raise or lower the signal. Summed up: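 Using human lung primary bronchial epithelial cells, tPA was measured by ELISA 24 h after dosing; data fitted relative to DMSO.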

Read-out in test [2]: Interleukin-8 (IL8), CXCL8 (gene 3576)
The experiment in a line: BSK_CASM3C_IL8: BioMAP Diversity Plus: CASM3C Assay for Interleukin-8 (IL8) Biomarker Activity (AID 2283042).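 Also: IL-8 protein level quantified by ELISA.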 Conditions: primary human coronary artery smooth muscle cells; actives raise or lower the signal.

Read-out in test [3]: Human Leukocyte Antigen - DR isotype (HLADR), HLA-DRA (gene 3122)
In words: BSK_CASM3C_HLADR: BioMAP Diversity Plus: CASM3C Assay for Human Leukocyte Antigen - DR isotype (HLADR) Biomarker Activity (AID 2283043).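 Also: cell-surface HLA-DR protein level quantified by ELISA.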 The note with it: primary human coronary artery smooth muscle cells; actives raise or lower the signal.

Read-out in test [4]: Macrophage colony-stimulating factor (MCSF), CSF1 (gene 1435)
In words: BSK_CASM3C_MCSF: BioMAP Diversity Plus: CASM3C Assay for Macrophage colony-stimulating factor (MCSF) Biomarker Activity (AID 2283044).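 Also: M-CSF protein amount quantified by ELISA after 24 h exposure.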 The note with it: primary human coronary artery smooth muscle cells; actives raise or lower the signal.

Read-out in test [5]: Low-density lipoprotein receptor (LDLR), LDLR (gene 3949)
The experiment in a line: BSK_CASM3C_LDLR: BioMAP Diversity Plus: CASM3C Assay for Low-density lipoprotein receptor (LDLR) Biomarker Activity (AID 2283045).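 Also: LDLR protein level on the cell surface quantified by ELISA.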 Conditions: primary human coronary artery smooth muscle cells; actives raise or lower the signal.

Read-out in test [6]: Monocyte Chemoattractant Protein-1 (MCP1), CCL2 (gene 6347)
In words: BSK_CASM3C_MCP1: BioMAP Diversity Plus: CASM3C Assay for Monocyte Chemoattractant Protein-1 (MCP1) Biomarker Activity (AID 2283046).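 Also: MCP-1 level quantified by ELISA 24 h after dosing.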 Conditions: primary human coronary artery smooth muscle cells; actives raise or lower the signal.

Test [7] in a line: BSK_CASM3C_Proliferation: Cell Proliferation Assessment in the BioMAP Diversity Plus: CASM3C Assay (AID 2283047).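 Also: sulforhodamine B total protein stain as relative cell number at 560 nm; sub-confluent cells exposed 48 h before staining; fitted both ways against DMSO so gain or loss of cell number.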 Conditions: primary human coronary artery smooth muscle cells.
Read-out in test [8]: Monokine induced gamma interferon (MIG), CXCL9 (gene 4283)
The experiment in a line: BSK_CASM3C_MIG: BioMAP Diversity Plus: CASM3C Assay for Monokine induced gamma interferon (MIG) Biomarker Activity (AID 2283048).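 Also: MIG protein level measured by ELISA.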 Conditions: primary human coronary artery smooth muscle cells; actives raise or lower the signal.

Read-out in test [9]: serum amyloid A (SAA), SAA1 (gene 6288)
The experiment in a line: BSK_CASM3C_SAA: BioMAP Diversity Plus: CASM3C Assay for serum amyloid A (SAA) Biomarker Activity (AID 2283049).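 Also: SAA protein level quantified by ELISA.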 The note with it: primary human coronary artery smooth muscle cells; actives raise or lower the signal.

Test [10] is described as follows: BSK_CASM3C_SRB: Viability Assessment in the BioMAP Diversity Plus: CASM3C Assay (AID 2283050).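 Also: total protein by SRB staining as cytotoxicity measure in parallel cultures; cells exposed to compound for 24 h.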 Conditions: primary human coronary artery smooth muscle cells.
Read-out in test [11]: Thrombomodulin, THBD (gene 7056)
In words: BSK_CASM3C_Thrombomodulin: BioMAP Diversity Plus: CASM3C Assay for Thrombomodulin Biomarker Activity (AID 2283051).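 Also: thrombomodulin protein level measured by ELISA 24 h after dosing.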 The note with it: primary human coronary artery smooth muscle cells; actives raise or lower the signal.

Read-out in test [12]: Tissue Factor, F3 (gene 2152)
In words: BSK_CASM3C_TissueFactor: BioMAP Diversity Plus: CASM3C Assay for Tissue Factor Biomarker Activity (AID 2283052).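 Also: cell surface tissue factor protein level read by ELISA.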 The note with it: primary human coronary artery smooth muscle cells; actives raise or lower the signal.

Read-out in test [13]: Interferon-gamma inducible Protein 10 (IP10), CXCL10 (gene 3627)
The experiment in a line: BSK_hDFCGF_IP10: BioMAP Diversity Plus: hDFCGF Assay for Interferon-gamma inducible Protein 10 (IP10) Biomarker Activity (AID 2283053). Conditions: primary human foreskin fibroblasts; actives raise or lower the signal. The gist of the method: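 Chemical-treated human skin fibroblasts (primary) were sampled at 24 h for IP-10 by ELISA. Both increases and decreases relative to DMSO were scored.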

Read-out in test [14]: Urokinase-type plasminogen activator receptor (uPAR), PLAUR (gene 5329)
In words: BSK_CASM3C_uPAR: BioMAP Diversity Plus: CASM3C Assay for Urokinase-type plasminogen activator receptor (uPAR) Biomarker Activity (AID 2283054).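 Also: cell-surface uPAR protein level quantified by ELISA.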 The note with it: primary human coronary artery smooth muscle cells; actives raise or lower the signal.

Read-out in test [15]: Vascular cell adhesion molecule 1 (VCAM1), VCAM1 (gene 7412)
In words: BSK_CASM3C_VCAM1: BioMAP Diversity Plus: CASM3C Assay for Vascular cell adhesion molecule 1 (VCAM1) Biomarker Activity (AID 2283055).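 Also: VCAM-1 protein level quantified by ELISA on the cells.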 The note with it: primary human coronary artery smooth muscle cells; actives raise or lower the signal.

Read-out in test [16]: Collagen III, COL3A1 (gene 1281)
The experiment in a line: BSK_hDFCGF_CollagenIII: BioMAP Diversity Plus: hDFCGF Assay for Collagen III Biomarker Activity (AID 2283056). Conditions: primary human foreskin fibroblasts; actives raise or lower the signal. The gist of the method:
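ELISA read-out of collagen III from human skin fibroblast cultures sampled 24 h post-dosing. Values were derived by bidirectional fitting relative to the DMSO vehicle control.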

Read-out in test [17]: Epidermal growth factor receptor (EGFR), EGFR (gene 1956)
The experiment in a line: BSK_hDFCGF_EGFR: BioMAP Diversity Plus: hDFCGF Assay for Epidermal growth factor receptor (EGFR) Biomarker Activity (AID 2283057). Conditions: primary human foreskin fibroblasts; actives raise or lower the signal. The gist of the method:
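Cell-based multiplexed assay in primary human foreskin fibroblasts. EGFR is read by ELISA 24 h after treatment and compared with DMSO controls.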

Read-out in test [18]: Interleukin-8 (IL8), CXCL8 (gene 3576)
The experiment in a line: BSK_hDFCGF_IL8: BioMAP Diversity Plus: hDFCGF Assay for Interleukin-8 (IL8) Biomarker Activity (AID 2283058). The note with it: primary human foreskin fibroblasts; actives raise or lower the signal. Summed up:
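Cells used are human skin primary fibroblasts. Chemical is added, cultures run 24 h, then IL-8 is quantified by ELISA, and gain or loss versus DMSO control is fitted in both directions.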

Test [19] is described as follows: BSK_hDFCGF_Proliferation: Cell Proliferation Assessment in the BioMAP Diversity Plus: hDFCGF Assay (AID 2283059).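 Also: curves fitted for both rise and fall of signal versus DMSO baseline.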 Conditions: primary human foreskin fibroblasts. The gist of the method:
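Steps: dose primary human dermal fibroblasts (foreskin); […] fix in 10% TCA; stain with 0.1% SRB; read 560 nm; fit gain or loss of signal against DMSO.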

Read-out in test [20]: Macrophage colony-stimulating factor (MCSF), CSF1 (gene 1435)
In words: BSK_hDFCGF_MCSF: BioMAP Diversity Plus: hDFCGF Assay for Macrophage colony-stimulating factor (MCSF) Biomarker Activity (AID 2283060). The note with it: primary human foreskin fibroblasts; actives raise or lower the signal. Summed up: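 Primary human foreskin fibroblasts dosed with chemical; 24 h later, M-CSF quantified by ELISA; curves fitted in both directions vs DMSO negative control.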

Several values for one entry are separate records, joined by “and”; a condition that tells them apart may be missing. Identical values can stand only once. Where a structure was tested more than once in an assay, its records may differ in their call. Activity calls are given as the source filed them. The calls were made as follows: active = hit-call score of the fitted dose curve at least 0.9, where 1 is the maximum; inactive = score below 0.9.

For five molecules, outcome and AC50 results are on record in PubChem BioAssay (EPA / NIEHS).

On to `CCCCCCCCCCCCCCCC(=O)OC/C=C(C)/C=C/C=C(C)/C=C/C1=C(C)CCCC1(C)C`, for which the outcome in [1], in test [2], in [3], in [4], in [5] and in [6] was inactive. Further, the result in test [7], in test [8], in test [9], in test [10], in [11] and in test [12] was inactive. Besides, the result in test [13], in [14], in [17] and in [18] was inactive. The results for the AC50 in [15], in test [16] and in [19] were 32.6 nM (active), 3.97 µM (active) and 27.7 µM (active), respectively.

For `CCOC(=O)C(C#N)=C(c1ccccc1)c1ccccc1`, the result in test [1], in test [2], in [3], in test [4], in test [5] and in test [6] was inactive. The outcome in test [8], in [9], in test [10], in test [11], in [12] and in test [13] was inactive. Also, the result in test [14], in test [15], in test [17], in test [18] and in test [19] was inactive. Further, the AC50 in test [7] is 12.8 µM (active) and 3.97 µM (active); in test [11], 13.7 µM (active); in [16], 29.7 µM (active) and 21.9 µM (active); in [19] it was 29.5 µM (active).

Regarding `CC1(C)CCC[C@]2(C)[C@H]3CCO[C@]3(C)CC[C@@H]12`, the AC50 was 23 µM (active) and 20 µM (active) in test [1]; 33 µM (active) in test [2]; 34.9 µM (active) and 32.9 µM (active) in [3]; 20 µM (active) in test [4]; 33.4 µM (active) and 33.3 µM (active) in test [6]; 36.3 µM (active) and 36.8 µM (active) in test [7]. Moreover, the AC50 in test [8] is 30.4 µM (active) and 31.2 µM (active); in [9], 34.2 µM (active) and 31.3 µM (active); in test [10] it was 34.5 µM (active) and 35.3 µM (active); in [12], 1.65 µM (active); in [13], 36.5 µM (active) and 37.9 µM (active); in test [14], 34 µM (active) and 31.4 µM (active). Further, the half-maximal activity concentration (AC50) in [15] is 34.1 µM (active) and 33.7 µM (active); in [16], 31.4 µM (active) and 30.6 µM (active); in test [17], 32 µM (active) and 33 µM (active); in [18], 37.9 µM (active) and 35.9 µM (active); in [19] it was 12.1 µM (active) and 30.5 µM (active); in test [20], 36.6 µM (active) and 30.8 µM (active). In addition, the result in test [2], in test [4], in test [5], in test [11] and in test [12] was inactive.

`CSCCC=O`: the outcome in test [1], in test [2], in test [3], in test [4], in [5] and in [6] was inactive. Also, the outcome in [7], in test [8], in test [9], in [10], in test [11] and in [12] was inactive. Besides, the outcome in [13], in test [14], in test [15], in [16], in test [17] and in test [18] was inactive. In test [19], the outcome was inactive.

`CCCCCC(C=O)=Cc1ccccc1`: the result in [1], in test [2], in test [5], in [8], in test [9] and in test [11] was inactive. Besides, the result in test [13], in [17] and in test [18] was inactive. The AC50 in test [3] was 31 µM (active); in test [4], 31.9 µM (active); in test [6], 27.5 µM (active); in test [7] it was 30.1 µM (active); in [10], 33.5 µM (active); in test [12], 20 µM (active). Besides, the AC50 was 39.3 µM (active) in test [14], 31200 nM (active) in [15], 31 µM (active) in [16] and 31.4 µM (active) in test [19].
